# Reference: PubChem BioAssay AID1203 (The Scripps Research Institute Molecular Screening Center, 2008)
# The campaign covered roughly 200,000 compounds. About 80 (0.04%) were called active. This is one part of a sample in which actives are shown more often than they occur. A number with no mark means an inactive call.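 The calls were made as follows: active = activation above the mean across all tested compounds plus 3 SD, cutoff set per campaign (cut at about 5.5% in these data); inactive = the rest.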
# Assay: Hsp70 promoter-driven reporter induction – cell-based, HeLa, Hsp70 promoter luciferase, luminescence, 10 µM, primary screen (AID 1203);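 also: 100% = MG132 at 30 µM as the positive control and 0% = DMSO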
# Conditions: at 10 µM, active compounds read high, scaled: vehicle 0, proteasome-inhibitor control 100%
row,Structure (SMILES),activation
1,CCN(CC)S(=O)(=O)c1ccc(NC(=O)c2cccnc2Cl)c(NC(=O)c2cccnc2Cl)c1,-0.26%
2,Cc1ccc(NC(=O)c2cccnc2C(=O)Nc2ccc(C)cc2)cc1,-0.14%
3,CCN(CC)Cc1nc2sc(C)c(C)c2c(=O)[nH]1,-0.4%
4,Cc1ccc(N(CC(=O)Nc2cc(C)cc(C)c2)S(=O)(=O)c2cccc3nonc23)cc1,-0.31%
5,Cc1nc(S(=O)(=O)c2ccc(Br)cc2)nc2c1CCC2,-0.24%
6,CCC(=O)c1ccc(OCC(O)Cn2nc(C)c(C(C)=O)c2C)cc1 (stereo not drawn),0%
7,COc1ccc(C2CC(c3cccs3)=NN2C(=O)CSc2nnc(N)s2)cc1OC (stereo not drawn),-0.12%
8,Fc1cccc(Cc2noc(CN3CCN(c4cnccn4)CC3)n2)c1,0.1%
9,CN(C)c1ccc(C2Nc3ccccc3C(=O)N2NS(=O)(=O)c2ccccc2)cc1 (stereo not drawn),-0.44%
10,CCC(=O)OCc1c(C(F)(F)F)nn(C)c1Oc1cccc(C(F)(F)F)c1,-0.27%
11,O=C(Nc1nc(-c2cccnc2)cs1)c1ccccc1F,0.2%
12,CCCN(CC1COc2ccccc2O1)C(=S)Nc1ccc(C)cc1 (stereo not drawn),-0.24%
13,CN1CCN(c2nc(Nc3ccc(O)cc3)nc3ccccc23)CC1,-0.02%
14,Cc1cc(C)c(OCCN2CC(C)OC(C)C2)c(Br)c1 (stereo not drawn),-0.19%
15,CCOC(=O)c1c(CN(C)C)n(-c2ccccc2)c2cc(Br)c(O)cc12,-0.03%
16,O=C(NCc1ccccc1Cl)C1CCC(CNc2c(N3CCCCC3)c(=O)c2=O)CC1 (stereo not drawn),0.08%
17,CCCC(C)C(=O)NCc1ccncc1 (stereo not drawn),0.15%
18,C/C(CC(=O)Nc1cccc(F)c1)=N\NC(=O)C(=O)NC1CCCCC1,-0.18%
19,COc1ccc(C(CC(=O)c2ccccc2)S(=O)(=O)c2ccccc2)cc1 (stereo not drawn),-0.26%
20,CCN(CC)CCN(C(=O)c1cccc([N+](=O)[O-])c1)c1nc2ccc(OC)cc2s1,-0.15%
21,COc1ccc(C/C(C)=N/NC(=O)c2ccncc2)cc1,-0.08%
22,Cc1cc(Cl)ccc1OCCCC(=O)NCc1ccncc1,0.28%

row,Structure (SMILES),activation
1,CC(C)(C)NC(=O)Cn1cnc2cc([N+](=O)[O-])ccc2c1=O,0.46%
2,O=C(Cc1cc(=O)[nH][nH]1)N/N=C/c1ccccc1[N+](=O)[O-],-0.41%
3,Cc1cc(NC(C)C)n2c(nc3ccccc32)c1C#N,-0.27%
4,Cc1cccc(NC(=O)Cn2c(=O)n(Cc3ccccc3)c(=O)c3c(C)c(C)sc32)c1,-0.2%
5,NS(=O)(=O)c1cccnc1Nc1cccc(Cl)c1,0.75%
6,CSc1ccc(/C=C/C(=O)NC23CC4CC(CC(C4)C2)C3)cc1,-0.25%
7,Cc1cccc(NC(=S)NC(=O)c2ccc(Br)o2)c1,0.26%
8,CSCCC(=O)N1CCCC(CNC(=O)c2ccccc2Cl)C1 (stereo not drawn),-0.44%
9,CCNC(=O)NNC(=O)C1CC(c2cccs2)=NO1 (stereo not drawn),-0.44%
10,Cc1ccc(C(=O)/C=C/c2c(C)nn(-c3ccccc3)c2Cl)cc1,-0.32%
11,O=S(=O)(N1CCCCC1)N1CCNCC1,-0.19%
12,O=C(NC1CCc2ccccc21)C12CN(Cc3ccccc3)CC1C(c1cccc([N+](=O)[O-])c1)=NO2 (stereo not drawn),-0.09%
13,Cc1nnc(SCC(=O)NNC(=O)c2ccc(Cl)cc2)n1CC1CCCO1 (stereo not drawn),-0.36%
14,O=C(CN1CCCCC1)Nc1ccccc1Cl,-0.18%
15,COCCNC(=S)N(Cc1cccnc1)Cc1ccc(OC)c(OC)c1,-0.35%
16,O=C(CO/N=C/c1ccc(OC(F)F)cc1)NCc1ccc(F)cc1,0.12%
17,CC(C)(C)c1ccc(NC(=O)COC(=O)CCc2nc3ccccc3c(=O)[nH]2)cc1,-0.35%
18,COc1ccc(C(=O)CSc2nnnn2C)c(OC)c1,0.02%
19,NNC(=O)c1cnn(-c2ccccc2)c1C(F)(F)F,0.08%
20,CCc1ccc(NC(=O)C(C)OC(=O)/C=C/c2cccc([N+](=O)[O-])c2)cc1 (stereo not drawn),-0.25%
21,N#C/C(=C/c1ccc(N2CCCCC2)o1)C(=O)NCCc1c[nH]c2ccccc12,-0.42%
22,CCOc1ccc(-c2n[nH]c(C)c2-c2ccccn2)c(O)c1,-0.39%

row,Structure (SMILES),activation
1,COC(=O)C1=CN(Cc2ccc(OC)c(OC)c2)C=C(C(=O)OC)C1c1cccs1,-0.18%
2,CCCC(C)C(=O)OCC(=O)Nc1c(Br)cc(C)cc1Br (stereo not drawn),-0.19%
3,Cc1cccc(OCC(O)CN2CCN(CCN3C(=O)c4cccc5cccc(c45)C3=O)CC2)c1C (stereo not drawn),-0.21%
4,Cc1ccccc1NC(=O)Cn1c(=O)n(CC2CCCO2)c(=O)c2ccccc21 (stereo not drawn),-0.17%
5,CCOc1ccc(NC(=O)C2CC(=O)N=C(N)S2)cc1 (stereo not drawn),-0.33%
6,O=C(Nc1ccccc1Cl)/C(Cl)=C(\Cl)S(=O)c1ccccc1 (stereo not drawn),26.1% (active)
7,O=S(=O)(c1ccc2c(c1)OCCO2)N1CCc2ccccc21,0.08%
8,COc1ccc(CNC(=O)C2CCN(S(C)(=O)=O)CC2)cc1,-0.22%
9,CC(C)C(=O)Nc1c(O)c2ccccc2[nH]c1=O,-0.15%
10,Cc1cc(C)cc(NC(=O)c2cccc(NC(=O)C3C4CC5OC(=O)C3C5C4)c2)c1 (stereo not drawn),0.09%
11,COCc1c(C(=O)OCc2c(C)noc2C)oc2ccccc12,0.25%
12,N#Cc1c(-c2ccc(F)cc2)nc(-c2ccccc2)[nH]c1=O,-0.14%
13,O=C(NNC(=S)Nc1ccc(Br)cc1Cl)c1ccco1,-0.21%
14,Cc1ccc(CN2CCN(Cc3cccc(C)n3)CC2CCO)cc1 (stereo not drawn),0.01%
15,Cc1ccc(C(=O)NCC(=O)O)s1,0.11%
16,CCOc1ccc(C(CC(=O)O)n2cnnn2)cc1OC (stereo not drawn),-0.16%
17,COc1ccc2c(CC(=O)OCC(=O)Nc3ccccc3[N+](=O)[O-])coc2c1,-0.38%
18,C=CCN(c1ccc(Cl)cc1)S(=O)(=O)c1cccc(C(=O)OCC(=O)N(C)C)c1,-0.3%
19,CCN(CC)C(=O)C(=O)Nc1cccc(Br)c1,-0.16%
20,Cn1c(=O)cc(OCC(=O)N2CCN(c3ccccc3F)CC2)c2ccccc21,0.82%
21,CC1CN/C(=C\C(=O)c2ccc(Br)cc2)C(=O)N1 (stereo not drawn),-0.31%
22,CCC(C)(C(=O)Nc1ccccc1C)N(C(=O)CNC(C)=O)c1ccc(C)cc1 (stereo not drawn),-0.25%

row,Structure (SMILES),activation
1,CCOc1ccc(N2CC(C(=O)NCCN3C(=O)S/C(=C\c4cccnc4)C3=O)CC2=O)cc1 (stereo not drawn),-0.14%
2,COc1ccc(C)cc1S(=O)(=O)N(CC(=O)Nc1cccc([N+](=O)[O-])c1)c1ccc(C)cc1,-0.49%
3,Cc1ccc(N2C(=O)C(NC(=O)c3c(F)cccc3F)(C(F)(F)F)C3=C2CC(C)(C)CC3=O)cc1 (stereo not drawn),-0.33%
4,O=C(Nc1ccccc1Cl)c1ccc2nsnc2c1,0.16%
5,C/C(=N\NC(=O)CCn1nc(C)cc1C)C(C)(C)C,-0.13%
6,OCCC1CN(Cc2ccccc2-c2ccco2)CCN1Cc1ccsc1 (stereo not drawn),-0.08%
7,CCn1cc(C(=O)Nc2cc(C)ccc2C)c(=O)c2ccc(C)nc21,-0.16%
8,CCOC(=O)c1cnc2c(c(C)nn2CC)c1Cl,-0.38%
9,O=C(COC(=O)c1cc([N+](=O)[O-])ccc1NCc1ccccc1)NC1CCCCC1,-0.39%
10,CCOC(=O)NN1C(=O)c2ccccc2NC1c1cccc(O)c1 (stereo not drawn),-0.06%
11,O=C(CC1C(=O)NCCN1Cc1ccc(-c2ccccc2)cc1)NCc1ccncc1 (stereo not drawn),-0.07%
12,CC(Oc1ccccc1)C(=O)NN1Cc2ccccc2C1=N (stereo not drawn),-0.3%
13,c1ccc(-n2nnnc2NC2CCCCCC2)cc1,-0.52%
14,CC(=O)c1ccccc1NC(=O)CC1(CC(=O)O)CCCCC1,-0.11%
15,CCC(=O)NC(Nc1cc(C)ccn1)(C(F)(F)F)C(F)(F)F,-0.11%
16,Cc1ccc(C)c(-n2cc(CN3CCN(C(=O)c4ncn[nH]4)CC3)c(-c3ccccc3)n2)c1,-0.1%
17,COc1ccc(/C=N/N=C/c2c[nH]c(=O)c(C#N)c2Nc2ccccc2)cc1,-0.38%
18,CC[C@H]1OC(=O)[C@H](C)[C@@H](O[C@H]2C[C@@](C)(OC)[C@@H](O)[C@H](C)O2)[C@H](C)[C@@H](O[C@@H]2O[C@H](C)C[C@H](N(C)C)[C@H]2O)[C@](C)(O)C[C@@H](C)[C@@H]2N[C@@H](COCCOC)O[C@H]([C@H]2C)[C@]1(C)O,-0.19%
19,CC1Cc2ccccc2N1C(=O)CSc1nnc(-c2ccc(S(=O)(=O)N3CCCC3)cc2)n1C (stereo not drawn),0.16%
20,OCCC1CN(Cc2cccc(O)c2)CCN1CCc1ccccc1 (stereo not drawn),0.03%
21,Cc1ccc(NC(=S)N(CCCN2CCCC2)Cc2cccn2Cc2ccc(Cl)cc2)cc1,0.2%
22,OCCC1CN(Cc2ccc3nsnc3c2)CCN1C1CCCCC1 (stereo not drawn),-0.14%
